Measured values published in the supplement of paper PMC11732987, “Enantioselective OTUD7B fragment discovery through chemoproteomics screening and high-throughput optimisation” (Communications Chemistry, 2025).

Columns and labels:
Assay in all cases: log2 ratio of Biotin-Ahx-Ub-VS probe labelling (fragment/DMSO); higher = less target engagement (more negative = stronger competition), active = hit call of the paper (q ≤ 0.05, log2 ratio ≤ -1)
Settings in all cases: compound concentration: 200 uM; treatment time: 3 h
ALG13 = target: T1, ALG13 (UniProt Q9NP73)
T1 sequence (whole entry): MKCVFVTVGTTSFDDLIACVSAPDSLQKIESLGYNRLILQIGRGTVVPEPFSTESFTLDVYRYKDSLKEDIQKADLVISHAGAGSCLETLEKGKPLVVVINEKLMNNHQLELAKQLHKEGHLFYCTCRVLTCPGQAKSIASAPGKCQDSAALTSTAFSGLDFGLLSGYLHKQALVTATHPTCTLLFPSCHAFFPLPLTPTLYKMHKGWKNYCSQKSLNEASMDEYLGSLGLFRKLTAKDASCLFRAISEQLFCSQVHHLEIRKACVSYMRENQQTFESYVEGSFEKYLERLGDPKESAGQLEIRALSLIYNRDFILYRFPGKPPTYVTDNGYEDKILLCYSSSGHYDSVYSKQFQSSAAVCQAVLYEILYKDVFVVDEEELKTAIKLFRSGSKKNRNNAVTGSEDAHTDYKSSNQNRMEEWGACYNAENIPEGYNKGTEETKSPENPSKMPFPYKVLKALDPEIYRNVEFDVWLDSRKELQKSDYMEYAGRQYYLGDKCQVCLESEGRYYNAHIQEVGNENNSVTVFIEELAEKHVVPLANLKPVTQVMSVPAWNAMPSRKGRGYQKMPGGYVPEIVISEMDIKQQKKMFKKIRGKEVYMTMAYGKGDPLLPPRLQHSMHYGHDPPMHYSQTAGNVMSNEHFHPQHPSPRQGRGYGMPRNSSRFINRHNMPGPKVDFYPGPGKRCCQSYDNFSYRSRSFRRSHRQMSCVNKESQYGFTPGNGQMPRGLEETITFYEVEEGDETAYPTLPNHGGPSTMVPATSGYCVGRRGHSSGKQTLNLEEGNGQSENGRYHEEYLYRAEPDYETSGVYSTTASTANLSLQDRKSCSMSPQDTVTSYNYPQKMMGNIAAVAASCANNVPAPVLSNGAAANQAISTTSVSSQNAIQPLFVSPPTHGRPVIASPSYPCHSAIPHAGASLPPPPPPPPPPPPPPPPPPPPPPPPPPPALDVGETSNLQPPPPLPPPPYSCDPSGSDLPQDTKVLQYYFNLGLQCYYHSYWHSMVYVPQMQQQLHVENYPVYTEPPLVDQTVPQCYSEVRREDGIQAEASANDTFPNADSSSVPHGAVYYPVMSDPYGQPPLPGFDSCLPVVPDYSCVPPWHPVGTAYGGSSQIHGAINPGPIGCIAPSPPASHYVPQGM
Summary of the method: (§1)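 Fragment (200 µM) or vehicle was incubated for 3 h with triplicate HEK293T lysate samples of 495 µg, which were then treated with Biotin-Ahx-Ub-VS at 0.5 µM final for 1 h. Labelled DUBs were enriched on NeutrAvidin, digested with LysC and trypsin, and analysed by diaPASEF LC-MS/MS. Values are average log2 fragment/vehicle ratios from an unpaired t-test on global-median-normalised Spectronaut label-free quantities, using proteins with ≥2 unique peptides.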

ATXN3 = ATXN3 (UniProt P54252)
Chain of ATXN3 (P54252 whole entry): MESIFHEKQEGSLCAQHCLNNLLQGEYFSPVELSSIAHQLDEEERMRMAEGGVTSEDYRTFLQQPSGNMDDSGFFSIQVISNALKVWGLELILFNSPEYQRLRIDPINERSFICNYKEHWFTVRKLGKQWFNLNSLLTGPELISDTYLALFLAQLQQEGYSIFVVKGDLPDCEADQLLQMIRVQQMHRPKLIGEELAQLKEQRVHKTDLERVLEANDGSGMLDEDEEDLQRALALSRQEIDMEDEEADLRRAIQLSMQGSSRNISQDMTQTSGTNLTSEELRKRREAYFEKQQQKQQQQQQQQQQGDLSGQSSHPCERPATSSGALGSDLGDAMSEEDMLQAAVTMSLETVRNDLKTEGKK
Summary of the method: as §1

BAP1 = target: T2, BAP1 (UniProt Q92560)
T2 sequence (whole entry): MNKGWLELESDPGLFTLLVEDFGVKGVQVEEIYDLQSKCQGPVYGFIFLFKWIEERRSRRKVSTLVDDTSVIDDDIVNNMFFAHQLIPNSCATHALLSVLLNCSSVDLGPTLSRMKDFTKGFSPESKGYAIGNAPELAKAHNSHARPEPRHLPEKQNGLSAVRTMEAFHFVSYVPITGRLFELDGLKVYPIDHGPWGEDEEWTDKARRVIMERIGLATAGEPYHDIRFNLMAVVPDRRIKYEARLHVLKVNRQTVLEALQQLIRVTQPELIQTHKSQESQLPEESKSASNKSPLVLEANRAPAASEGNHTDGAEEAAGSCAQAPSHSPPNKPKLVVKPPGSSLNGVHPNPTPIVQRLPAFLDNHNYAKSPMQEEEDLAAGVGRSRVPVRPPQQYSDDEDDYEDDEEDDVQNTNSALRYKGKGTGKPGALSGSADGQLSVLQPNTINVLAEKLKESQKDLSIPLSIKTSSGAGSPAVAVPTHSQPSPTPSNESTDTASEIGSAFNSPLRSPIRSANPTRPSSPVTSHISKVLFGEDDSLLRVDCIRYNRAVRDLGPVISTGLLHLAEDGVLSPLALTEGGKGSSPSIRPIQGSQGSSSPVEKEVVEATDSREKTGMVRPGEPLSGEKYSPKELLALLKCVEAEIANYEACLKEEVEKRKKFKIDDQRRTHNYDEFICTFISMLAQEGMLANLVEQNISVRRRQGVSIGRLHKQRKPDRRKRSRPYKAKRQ
Summary of the method: as §1

EIF3F = EIF3F (UniProt O00303)
Chain of EIF3F (O00303 whole entry): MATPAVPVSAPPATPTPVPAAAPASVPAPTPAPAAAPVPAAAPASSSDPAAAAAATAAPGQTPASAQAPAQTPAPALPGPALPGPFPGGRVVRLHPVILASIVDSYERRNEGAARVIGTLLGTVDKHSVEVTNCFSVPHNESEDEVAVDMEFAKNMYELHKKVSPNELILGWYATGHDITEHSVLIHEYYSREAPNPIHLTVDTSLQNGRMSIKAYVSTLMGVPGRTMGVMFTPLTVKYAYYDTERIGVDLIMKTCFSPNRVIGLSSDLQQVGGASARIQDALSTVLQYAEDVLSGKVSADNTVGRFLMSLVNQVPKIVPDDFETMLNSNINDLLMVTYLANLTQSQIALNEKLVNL
Summary of the method: as §1

EIF3H = EIF3H (UniProt O15372)
Chain of EIF3H (O15372 whole entry): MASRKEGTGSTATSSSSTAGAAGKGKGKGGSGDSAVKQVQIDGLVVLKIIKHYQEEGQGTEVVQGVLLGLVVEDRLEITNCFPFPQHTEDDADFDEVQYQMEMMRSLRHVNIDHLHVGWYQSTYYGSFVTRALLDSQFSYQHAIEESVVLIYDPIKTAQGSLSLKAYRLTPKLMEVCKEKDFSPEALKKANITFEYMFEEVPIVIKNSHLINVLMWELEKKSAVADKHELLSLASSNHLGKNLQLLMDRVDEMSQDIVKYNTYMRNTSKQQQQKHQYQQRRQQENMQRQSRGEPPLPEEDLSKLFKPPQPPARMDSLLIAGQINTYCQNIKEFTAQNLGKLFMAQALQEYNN
Summary of the method: as §1

FAM105A = target: T3, FAM105A (UniProt Q9NUU6)
T3 sequence (whole entry): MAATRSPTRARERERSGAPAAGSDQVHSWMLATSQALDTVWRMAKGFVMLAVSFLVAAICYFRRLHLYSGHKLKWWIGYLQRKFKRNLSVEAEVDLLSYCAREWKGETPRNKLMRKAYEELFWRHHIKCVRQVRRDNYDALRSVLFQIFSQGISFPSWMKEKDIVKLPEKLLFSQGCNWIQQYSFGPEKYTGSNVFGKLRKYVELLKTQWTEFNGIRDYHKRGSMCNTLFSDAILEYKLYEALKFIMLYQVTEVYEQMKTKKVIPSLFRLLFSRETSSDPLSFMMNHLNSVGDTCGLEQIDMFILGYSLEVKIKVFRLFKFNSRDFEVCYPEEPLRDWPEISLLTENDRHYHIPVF
Summary of the method: as §1

OTUB1 = OTUB1 (UniProt Q96FW1)
Chain of OTUB1 (Q96FW1 whole entry): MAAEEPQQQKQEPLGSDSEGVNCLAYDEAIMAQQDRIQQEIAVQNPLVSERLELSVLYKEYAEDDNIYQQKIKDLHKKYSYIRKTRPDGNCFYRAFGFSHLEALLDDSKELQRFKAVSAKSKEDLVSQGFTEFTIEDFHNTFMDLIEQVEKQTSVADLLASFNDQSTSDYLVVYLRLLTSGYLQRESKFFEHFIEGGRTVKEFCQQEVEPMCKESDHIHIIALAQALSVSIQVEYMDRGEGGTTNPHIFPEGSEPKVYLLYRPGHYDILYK
Summary of the method: as §1

OTUD4 = target: T4, OTUD4 (UniProt Q01804)
T4 sequence (whole entry): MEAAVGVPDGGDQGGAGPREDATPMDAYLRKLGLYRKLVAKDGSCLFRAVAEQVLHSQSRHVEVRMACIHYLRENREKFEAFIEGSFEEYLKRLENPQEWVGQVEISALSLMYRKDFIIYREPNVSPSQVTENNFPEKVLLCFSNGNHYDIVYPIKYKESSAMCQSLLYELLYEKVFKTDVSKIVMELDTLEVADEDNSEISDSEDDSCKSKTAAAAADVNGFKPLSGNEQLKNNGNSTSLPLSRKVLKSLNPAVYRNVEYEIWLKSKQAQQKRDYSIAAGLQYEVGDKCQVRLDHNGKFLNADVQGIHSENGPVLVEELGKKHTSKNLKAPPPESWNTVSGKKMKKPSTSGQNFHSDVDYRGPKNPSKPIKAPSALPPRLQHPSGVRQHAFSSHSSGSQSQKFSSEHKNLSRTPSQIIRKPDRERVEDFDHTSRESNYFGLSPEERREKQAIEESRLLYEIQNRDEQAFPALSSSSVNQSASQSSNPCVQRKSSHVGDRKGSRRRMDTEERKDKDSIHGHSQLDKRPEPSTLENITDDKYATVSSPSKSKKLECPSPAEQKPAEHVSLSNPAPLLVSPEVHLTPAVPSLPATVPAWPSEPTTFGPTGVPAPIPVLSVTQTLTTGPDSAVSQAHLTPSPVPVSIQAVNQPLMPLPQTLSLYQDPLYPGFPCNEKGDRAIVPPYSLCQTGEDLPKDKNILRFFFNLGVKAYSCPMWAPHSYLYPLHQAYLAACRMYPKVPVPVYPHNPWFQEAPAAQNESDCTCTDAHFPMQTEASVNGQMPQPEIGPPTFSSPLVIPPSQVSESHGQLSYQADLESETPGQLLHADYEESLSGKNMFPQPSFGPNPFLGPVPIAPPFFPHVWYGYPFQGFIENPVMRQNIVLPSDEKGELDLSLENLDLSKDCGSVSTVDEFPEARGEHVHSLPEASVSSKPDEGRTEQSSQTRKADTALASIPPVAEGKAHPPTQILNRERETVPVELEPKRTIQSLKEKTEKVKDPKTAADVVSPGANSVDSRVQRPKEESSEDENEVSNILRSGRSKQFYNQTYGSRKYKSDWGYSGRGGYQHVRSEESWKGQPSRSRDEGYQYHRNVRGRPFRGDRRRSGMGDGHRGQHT
Summary of the method: as §1

OTUD5 = target: T5, OTUD5 (UniProt Q96G74)
T5 sequence (whole entry): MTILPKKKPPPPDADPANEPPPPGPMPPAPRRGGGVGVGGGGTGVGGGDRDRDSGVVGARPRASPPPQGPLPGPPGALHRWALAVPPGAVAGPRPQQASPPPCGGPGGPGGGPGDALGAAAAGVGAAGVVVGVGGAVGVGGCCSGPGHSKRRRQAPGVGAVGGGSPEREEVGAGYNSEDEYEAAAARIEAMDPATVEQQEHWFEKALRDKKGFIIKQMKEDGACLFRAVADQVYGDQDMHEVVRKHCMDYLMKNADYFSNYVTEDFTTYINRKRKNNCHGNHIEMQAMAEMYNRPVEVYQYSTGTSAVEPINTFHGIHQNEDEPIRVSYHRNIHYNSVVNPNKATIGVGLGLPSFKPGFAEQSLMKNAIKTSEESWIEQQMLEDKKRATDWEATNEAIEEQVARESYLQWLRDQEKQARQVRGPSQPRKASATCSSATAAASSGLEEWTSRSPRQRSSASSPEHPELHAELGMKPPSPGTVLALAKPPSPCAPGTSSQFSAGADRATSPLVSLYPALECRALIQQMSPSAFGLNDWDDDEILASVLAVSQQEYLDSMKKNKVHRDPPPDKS
Summary of the method: as §1

Measured: log2 ratio of Biotin-Ahx-Ub-VS probe labelling

Cc1ncsc1CCNC(=O)CCl
active: ALG13 -1.18
inactive: ATXN3 0.0484 | BAP1 -0.27 | EIF3F 0.501 | EIF3H 0.195 | FAM105A 0.185 | OTUB1 0.885 | OTUD4 -0.271 | OTUD5 0.163
